Each structure is given as a SMILES string. Where “and” joins values, the source holds several entries; their conditions need not be identical. Equal values may be shown once. Inconclusive results are not listed. A structure can be active in one record and inactive in another. Calls of active or inactive are those of the source. Calls follow the shape of the dose curve; as a rule, active = well fitted cell-killing curve with a large enough effect in the repeat runs; inconclusive = weak or mixed curves; inactive = flat fitted curve, though single readings scatter.
% is scaled to controls: 0 for no effect and ±100 for the full control effect; potency is read from the fitted curve at half-maximal effect.

This assay is described as follows: qHTS RealTime-Glo MT Cell Viability Assay in HepG2 cells - 16 hour (AID 1224885). Also: nearly all actives have a fitted effect of over 50% in size. The settings on record: RealTime-Glo luminescence; series mostly up to 76.8 µM; activity change, negative = cytotoxic: at the top concentration. An excerpt:
U.S. Tox21 Program National Center for Advancing Translational Sciences [NCATS] NIH Chemical Genomics Center [NCGC] U.S. Environmental Protection Agency [EPA] National Institutes of Environmental Health Sciences [NIEHS] National Toxicology Program [NTP] U.S. Food and Drug Administration [FDA] Tox21 Assay Overview: Measure of cell viability is critical in the cell-base assay. Analysis of cell viability is necessary for the characterization of cell responses to cytotoxic drugs and environmental stress. A RealTime-Glo MT Cell Viability Assay to monitor cell viability in real time of continues cell culture during 40 hours of compound treatment was used to screen Tox21 10K library compounds in HepG2 cells. The RealTime-Glo MT Cell Viability Assay is a nonlytic, homogeneous, bioluminescent method to measure cell viability in real time using a simple, plate-based method. The assay involves adding NanoLuc luciferase and a cell-permeant prosubstrate to cells in culture. Viable cells reduce the proprietary prosubstrate to generate a substrate for NanoLuc luciferase. This substrate diffuses from cells into the surrounding culture medium, where it is rapidly used by the NanoLuc Enzyme to produce a luminescent signal. The signal correlates with the number of viable cells, making the assay well suited for cytotoxicity studies.
Tox21 Assay Protocol Summary: The mixture of HepG2 cell suspension and reagents were dispensed at 600cells/6 ul/well in 1536-well tissue culture treated black solid bottom plates using a Multidrop dispenser. After the assay plates were incubated at a 37 C/5% CO2 incubator for 5 hours, 23 nL of compounds dissolved in DMSO, positive and negative controls was transferred to the assay plate by a pintool work station. The plates were incubated at 37 C for 40 hours. The luminescence intensity were measured at 0h, 8h, 16h, 24h, 32h and 40h time points using ViewLux plate reader during compound treatment.
A general note: Quantitative high-throughput screening tests each substance at several concentrations.
`NCCCNCCCN`: the “activity change, negative = cytotoxic” value was -0.182% (inactive).

For the compound `CC(=O)CCC(C)=O`, the “activity change, negative = cytotoxic” value was -1.06% (inactive).

As for `O=Cc1ccc2c(c1)OCO2`, the “activity change, negative = cytotoxic” value is -0.0869% (inactive).

Turning to `c1cc2ccc3cccc4ccc(c1)c2c34`, the “activity change, negative = cytotoxic” value is -5.24% (inactive).

Regarding `CC1Sc2c(C(=O)O)c(=O)c3cc(F)c(N4CCNCC4)cc3n21` (stereo not given), the “activity change, negative = cytotoxic” value was 2.67% [at 35.3 µM] (inactive).

On to `CCBr`, for which the “activity change, negative = cytotoxic” value was 0.429% (inactive).

Regarding `CC(C)(Cl)[N+](=O)[O-]`, the “activity change, negative = cytotoxic” value was -1.82% (inactive).

Consider `C/C=C/C=O`, for which the “activity change, negative = cytotoxic” value was -2.52% (inactive).

As for `Cc1c(F)c(F)c(COC(=O)C2C(/C=C(\Cl)C(F)(F)F)C2(C)C)c(F)c1F` (stereo not given), the “activity change, negative = cytotoxic” value was -3.82% (inactive).

For the compound `ClCCCCBr`, the “activity change, negative = cytotoxic” value was -2.83% (inactive).

Turning to `N#Cc1ccc(Cl)cc1`, the “activity change, negative = cytotoxic” value was 0.732% (inactive).

For `CCOP(=S)(OCC)Oc1cc(Cl)c(Br)cc1Cl`, the “activity change, negative = cytotoxic” value was -6.61% (inactive).

On to `Nc1ccc(N=Nc2ccc(-c3ccc(N=Nc4c(S(=O)(=O)O)cc5cc(S(=O)(=O)O)c(N=Nc6ccccc6)c(O)c5c4N)cc3)cc2)c(N)c1`, for which the “activity change, negative = cytotoxic” value is 3.09% [at 35.3 µM] (inactive).

For the compound `CCCN(CCC)c1c([N+](=O)[O-])cc(S(C)(=O)=O)cc1[N+](=O)[O-]`, the “activity change, negative = cytotoxic” value was -21.7% (inactive).

On to `CO/C=C(/C(=O)OC)c1ccccc1COc1cccc(C(F)(F)F)n1`, for which the “activity change, negative = cytotoxic” value was -21.1% (inactive).

On to `O=C(OC1CCCCC1)c1ccccc1C(=O)OC1CCCCC1`, for which the “activity change, negative = cytotoxic” value is -6.17% (inactive).

Regarding `O=C(Nc1ccccc1)Nc1cnns1`, the “activity change, negative = cytotoxic” value is -21.5% (inactive).

`ClCc1ccccc1`: the “activity change, negative = cytotoxic” value was -0.763% (inactive).

As for `O=C=Nc1ccc(Cl)cc1`, the “activity change, negative = cytotoxic” value was -4.92% (inactive).

As to `C=CC(=O)OC(C)(C)C`, the “activity change, negative = cytotoxic” value was -0.299% (inactive).

In the case of `CCCCNP(N)(N)=S`, the “activity change, negative = cytotoxic” value is -1.93% (inactive).

`CCn1cc[n+](C)c1`: the Potency result is “inactive”.

For `CCOC(=O)[C@]1(c2ccccc2)Oc2ccccc2[C@@H]1N`, the “activity change, negative = cytotoxic” value is -5.89% (inactive).

As to `O=C(O)COc1ccc(Cl)cc1`, the “activity change, negative = cytotoxic” value is 2.92% (inactive).

Regarding `C=CCN1CC[C@]23c4c5ccc(O)c4O[C@H]2C(=O)CC[C@@]3(O)[C@H]1C5`, the “activity change, negative = cytotoxic” value was 3.01% [at 35.3 µM] (inactive).

Take `CCOP(=O)(OCC)O/C(=C/Cl)c1ccc(Cl)cc1Cl`: the “activity change, negative = cytotoxic” value was -21% (inactive).

Consider `CCCCCCC#N`, for which the “activity change, negative = cytotoxic” value is -2.19% (inactive).

For `CC(C)O.CC(C)O.OCCN(CCO)CCO.OCCN(CCO)CCO.[Ti]`, the “activity change, negative = cytotoxic” value is 0.658% (inactive).

As to `Sc1ccccc1Cl`, the “activity change, negative = cytotoxic” value was 3.33% [at 35.3 µM] (inactive).

For the compound `CC(C)(CCl)C(=O)Cl`, the “activity change, negative = cytotoxic” value is -4.43% (inactive).

With `O=C(CCl)c1ccc(Cl)cc1Cl`, the Potency entry is “inactive and 16.9 µM (active)”.

For `COc1cc(CC(C)N)cc2c1OCO2` (stereo not given), the “activity change, negative = cytotoxic” value was -0.0071% (inactive).

Regarding `N#CCc1ccccc1`, the “activity change, negative = cytotoxic” value was 1.89% (inactive).

Turning to `CC(c1ccc(O)cc1)(c1ccc(O)cc1)c1ccc(O)cc1`, the “activity change, negative = cytotoxic” value is -19.6% (inactive).

Consider `CCC(C)(NC(=O)c1cc(Cl)c(C)c(Cl)c1)C(=O)CCl` (stereo not given), for which the Potency is 49.3 µM (active).

`O=C(CBr)OCc1ccccc1`: the “activity change, negative = cytotoxic” value is 0.635% (inactive).

For `Nc1nc(N)nc(N)n1`, the “activity change, negative = cytotoxic” value is 0.0045% (inactive).

With `Nc1ccc([N+](=O)[O-])cc1[N+](=O)[O-]`, the “activity change, negative = cytotoxic” value is -8.94% (inactive).

Consider `c1ccoc1`, for which the “activity change, negative = cytotoxic” value is 3.06% (inactive).

In the case of `CC(C)(C)C(O)C(Oc1ccc(Cl)cc1)n1cncn1` (stereo not given), the “activity change, negative = cytotoxic” value is -2.99% (inactive).

The values are drawn from PubChem BioAssay (Tox21).
